Screening data from PubChem BioAssay.
Compounds with a hit are over-represented: about 7.3% of the library has one in this group of screens.
HCV inh – HCV inhibition; Huh7.5.1 HCVcc-Cre infection, luciferase reporter, 44 h; Potency, µM (top dose mostly 41.8 µM), without a hit: at the top dose activity change, negative = inhibition, hits mostly inhibitors; hit rate 3.4% among 340,000; AID 651820; active means well fitted inhibition curve with a large enough effect; inconclusive means small, poorly fitted or top-dose-only effect, or another doubt; inactive means no such curve, though single readings can be large or run the other way; further: potency means the concentration at half of the fitted maximal effect
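Seed cells (1,000/well) for 4 h; treat with compound and infect with HCVcc-Cre, moi about 0.5. Incubate 44 h, then detect luciferase activity.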
VACV Venus inh – inhibitors of vaccinia virus (Venus reporter) | Vaccinia virus Venus reporter expression, fluorescence | Potency, µM (series often up to 36.5 µM), without a hit: at the top dose activity change, negative = inhibition, actives largely listed as inhibitors | hit rate 0.46% among 330,000 | AID 720580; calls by dose curve; tested in A549 cells; further: potency means the concentration at half of the fitted maximal effect; nearly all actives have a fitted effect of over 30% in size
FMDV antiviral – antivirals against foot and mouth disease virus; FMDV antiviral cell-based qHTS; Potency, µM (top dose mostly 57.9 µM), for the others: top-dose activity change, negative = inhibition, hits mostly inhibitors; hit rate 1.2% among 410,000; AID 1159524; calls by dose curve; tested in HEK293T cells; further: read-out not given here; potency means the concentration at half of the fitted maximal effect; nearly all actives have a fitted effect of over 45% in size
Vaccinia mCherry – vaccinia inhibition (mCherry reporter) | Vaccinia virus mCherry reporter infection, fluorescence | Potency, µM (doses to about 36.5 µM), for the others: at the top dose activity change, negative = inhibition, usual class: inhibitors | hit rate 0.63% among 310,000; calls by dose curve; tested in A549 cells; further: potency means the concentration at half of the fitted maximal effect; nearly all actives have a fitted effect of over 35% in size
HCMV antiviral – human cytomegalovirus inhibition; HFF cells, HCMV-luciferase reporter, 72 h; active compounds read low; activity change, negative = inhibition, % at 57.5 µM; hit rate 4.5% among 410,000; AID 1259415; in the data active means activity change below about -60%; inconclusive means no clear call, values can overlap the other calls; inactive means above about -39%
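Compounds were evaluated in HFFs infected with an HCMV luciferase reporter virus (MOI 1 PFU/cell). Luciferase in lysates collected 72 h post infection served as the replication measure.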
The depositor's hits bear a star; i = inactive; ? = inconclusive; . = not tested or not shown; + = active, no number; [ ] = dose if it differs, or a comment. On the % scale 0 is the no-effect control and ±100 the full control effect.

SMILES	HCV inh	VACV Venus inh	FMDV antiviral	Vaccinia mCherry	HCMV antiviral
CCc1cc(N2CCOCC2)cc2c1[nH]c1ccccc12	7.08µM*	.	-2.5%	.	4.7
Clc1ccc(/C(Cc2nc3ccccc3[nH]2)=N\Nc2ccccc2)cc1	11.2µM*	-6.8%	-22.8%	?	-31.7
CCCc1cc(=O)oc2c(C)c(O[C@@H]3O[C@H](CO)[C@@H](O)[C@H](O)[C@H]3O)ccc12	?	-16.4%	-12.2%	-25.2%	-66.0*
Cc1ccccc1CN1C(=O)[C@@H]2Cc3c([nH]c4ccccc34)C(C)(C)N2C1=O	.	.	?	.	-4.2
COc1cc(NC(=O)c2cc(-c3ccccc3Cl)on2)cc(OC)c1OC	1.12µM*	?	-1.1%	i	-20.6
CN(C)CCNC(=O)c1onc(CSc2ccc(F)c(F)c2)c1C(=O)NCCN(C)C	12.6µM*	-13.3%	-16.3%	i	-36.0
Cc1ccc(S(=O)(=O)N2CCN(C(=O)c3cc4c(s3)CCCC4)CC2)cc1	4.4%	.	-29.5%	.	8.7
CC(=O)Nc1ccc(S(=O)(=O)NCCSCc2ccc(Cl)cc2Cl)cc1	?	?	0.0%	?	-67.3*
COc1ccc(C2CC(=O)c3c(C)nc(N4CCN(Cc5ccccc5)CC4)nc3C2)cc1OC (configuration not stated)	3.55µM*	.	11.2µM*	.	-97.7*
NC(=Nc1nc(-c2ccccn2)cc2ccccc12)c1ccccn1	?	?	0.0%	0.316µM*	-100.8*
Cn1c(-c2ccc(C(C)(C)C)cc2)n[nH]c1=S	6.3%	-24.8%	29.4%	.	38.9
C[C@@H](CN=[N+]=[N-])CN1CC[C@H](C(C)(C)C)CCC1=O	-4.2%[8.37 µM]	-1.9%	-1.8%	-5.6%	?
O=c1[nH]nc(SCCS(=O)(=O)c2ccc(F)cc2)n1-c1ccccc1	-11.5%	2.24µM*	?	1.26µM*	-79.5*
CCOC(=O)C(CC)Sc1ccc2nnc(-c3ccc(F)cc3)n2n1 (configuration not stated)	.	6.3%	.	-21.5%	.
Cc1cc(-c2csc(N)n2)c(C)n1CCc1ccccc1	?	.	11.2µM*	.	-18.4
CC(C)c1ccc(/C=N/NC(=O)c2ccccn2)cc1	9.2%	-18.8%	12.6µM*	i	68.8
COc1cc(CCNC(C)=O)c(C(=O)/C=C/c2cccc(OC)c2OC)cc1OC	.	.	-18.0%	.	.
COc1cccc(CNCCSc2nnnn2C)c1OCc1ccc(Cl)cc1	.	-22.9%	0.0%	i	?
COc1ccccc1/C=C1\SC(=S)N(CCC(=O)NCCc2ccc(O)cc2)C1=O	?	?	-13.7%	?	-74.9*
O=S1(=O)CCOC[C@H](c2ccccc2)N1Cc1ccccc1	-8.8%	-14.6%	1.6%	?	21.3
COc1cc2[nH]c(=O)n(CCC(=O)N3CCN(c4cc(Cl)ccc4C)CC3)c(=O)c2cc1OC	?	.	?	.	-64.5*
COc1ccc(N2CCN(C(=O)CCc3cc(OC)c(OC)c(OC)c3)CC2)cc1	-15.2%	.	-9.5%	.	-13.9
Cc1ccc(-c2nnc(Nc3ccc(F)cc3)c3ccccc23)cc1S(=O)(=O)N1CCN(C)CC1	.	-28.4%	-20.2%	-12.6%	-101.5*
CC(N)=Nc1ccc([N+](=O)[O-])cc1	10.7%	-10.9%	0.0%	-10.2%	-4.9
CCc1nnc(NC(=O)c2nc(S(=O)(=O)Cc3cccc(C)c3)ncc2Cl)s1	11.2µM*	2.0%	4.47µM*	10.3%[7.34 µM]	-101.3*
SMILES	HCV inh	VACV Venus inh	FMDV antiviral	Vaccinia mCherry	HCMV antiviral
COc1cc(SC)ccc1C(=O)Nc1ccc2c(c1)CCC2	10µM*	-15.1%	10.7%	i	61.2
COc1ccc(NC(=O)CSc2nc3[nH]ncc3c(=O)[nH]2)c(OC)c1	4.7%	0.2%	-20.5%	-10.2%	38.7
COc1cccc(Cn2c(NCc3ccccn3)nc3c2c(=O)n(C)c(=O)n3C)c1	.	.	.	.	1.1
O=C(Nc1cccc(Cl)c1)C1C2CCC3C(CCC21)C3(Cl)Cl (configuration not stated)	?	?	39.8µM*	-14.6%	-10.3
O=C(NCc1ccccc1)C(c1ccco1)N1CCN(C(=O)C2CCCO2)CC1 (configuration not stated)	.	-5.0%	-19.8%	-14.7%	-7.1
CC1(C)C(=O)Nc2ccccc2N1C(=O)CSc1nc(-c2ccccc2)cs1	?	-8.3%	15.8µM*	-11.4%	-62.7*
CCOc1ccc(N(C)S(=O)(=O)c2cc(-c3cc(C)no3)ccc2C)cc1	?	.	20µM*	.	0.0
CC(=O)N[C@@H](C)C(=O)NCC1Cc2cc(C)cc(-c3cnccn3)c2O1 (some centres not stated)	.	3.7%	-10.1%	-7.2%	.
COc1ccc(N2C(=O)CSC2c2ccccc2F)c(OC)c1 (configuration not stated)	5.9%	-8.7%	-16.7%	-15.4%	22.7
Cc1ccccc1CNC(=O)Cn1ncn2nc(-c3cccs3)cc2c1=O	.	-2.3%	-15.9%	-12.2%	14.9
CCCC(=O)N(Cc1cc(=O)[nH]c2ccccc12)c1ccccc1C	-4.1%	-7.6%	-10.1%	-8.4%	-72.8*
CCOc1cc(C(=O)N/N=C/c2ccoc2)cc(OCC)c1OCC	-16.4%	.	4.9%	.	-88.0*
CCCn1c(SCC(=O)Nc2cc(Cl)ccc2OC)n[nH]c1=O	10µM*	-10.0%	?	.	39.2
c1ccc2nc(-c3ccc4c(c3)OCO4)ccc2c1	-9.3%	-0.9%	9.8%	i	115.9
N#C/C(=C\c1cn[nH]c1-c1ccc(Cl)cc1)C(=O)NC1CC1	-13.5%	.	?	.	.
COc1ccc(C(=O)NCC2Cc3cccc(-c4cncnc4)c3O2)c(OC)c1OC (configuration not stated)	.	-18.2%	?	-23.8%	.
Cc1ccc(OCCCCn2cnc3ccccc32)cc1	?	-21.0%	-10.3%	-2.2%	10.2
N#Cc1ccc(/C=C\c2nccc3c2[nH]c2ccccc23)cc1	?	-9.8%	0.0%	-5.9%	-76.5*
CCCCN(CC)C(=O)CSc1nc2ccccc2c(=O)n1CC1COc2ccccc2O1 (configuration not stated)	10µM*	.	-21.1%	.	?
COc1cc2[nH]c(=O)n(Cc3ccc(C(=O)N4CCN(c5cccc(C)c5C)CC4)cc3)c(=O)c2cc1OC	.	-14.5%	-0.7%	-12.3%	-107.9*
COc1cccc2ccc(CN3CCC4(CC3)c3ccccc3[C@@H](NC(=O)c3ccccc3)[C@@H]4O)nc12	.	3.3%	-1.2%	-12.2%	.
Cc1cc(C)n(-c2nc(N(C)C)nc(N(C)C)n2)n1	-29.9%	-12.2%	-2.6%	-17.8%	-4.6
O=C(NCCc1nc2ccccc2n1CCOc1cccc2ccccc12)C1CCCCC1	.	-25.8%	.	-14.2%	.
CC(C)CCc1noc(CN(C)CCC2CCOCC2)n1	8.4%	-17.0%	-16.9%	-3.4%	-19.2
